Inconclusive results are not listed. A number with no mark means an inactive call. Activity calls are given as the source filed them. Calls come from the whole dose curve; as a rule, active = well fitted inhibition curve with a large enough effect; inconclusive = small, poorly fitted or top-dose-only effect; inactive = no such curve, though single readings can be large or run the other way.
Assay: BET inhibitor-based combinations targeting novel dependencies in MECOM-rearranged (r) AML: MV-4-11 cell line (AID 2202233); note: nearly all actives have a fitted effect of over 45% in size;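 for viability, % of control: plate controls were DMSO for no effect and blank wells for full effect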
Conditions: MV-4-11 AML viability, CellTiter-Glo luminescence, 48 h; series mostly up to 46 µM; viability, % of control: at the top concentration
In short: (§1)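 Cells at 500/well were exposed for 48 hr to MIPE v5.0 drugs as 11-point dose curves. Viability was read by CellTiter-Glo luminescence and normalized to DMSO and empty-well controls. Activity was expressed as AUC and per-cell-line Z-AUC.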
With `O=c1[nH]c2ccccc2n1C1CCN(Cc2ccc(-c3[nH]c4cc5ncnc5cc4nc3-c3ccccc3)cc2)CC1` the Potency was 14800 nM (active).
In the case of `COC[C@@H](NC(C)=O)C(=O)NCc1ccccc1`, the “viability, % of control” value is reported as 131%.
With `COc1ccc(C(=O)c2c(C)n(CCN3CCOCC3)c3ccccc23)cc1` the Potency was 2630 nM (active).
With `C[C@]12Cc3cn[nH]c3C[C@@H]1CC[C@@H]1[C@@H]2CC[C@@]2(C)[C@H]1CC[C@]2(C)O` the Potency was 742 nM (active).
For `COCC1(CO)C(=O)C2CCN1CC2` (configuration not stated), the Potency was 10500 nM (active).
For `CC1=C(O)C(=O)C=C2C1=CC=C1[C@@]2(C)CC[C@@]2(C)[C@@H]3C[C@](C)(C(=O)O)CC[C@]3(C)CC[C@]12C`, the Potency was 662 nM (active).
In the case of `Cc1sc2c(c1C)C(c1ccc(Cl)cc1)=NC(CC(N)=O)c1nnc(C)n1-2` (configuration not stated), the Potency is reported as 66.1 nM (active).
With `N=c1c2c(-c3ccccc3)c(-c3ccccc3)n(Cc3ccccc3)c2ncn1C1CCC(O)CC1` (configuration not stated) the Potency was 742 nM (active).
With `CN1[C@H]2CC(O)C[C@H]1[C@H]1O[C@H]12` (some centres not stated) the “viability, % of control” value was 139%.
For `c1ccc2c(CN3CCNCC3)cccc2c1`, the “viability, % of control” value was 108%.
In the case of `C[C@]12CC[C@@H]3[C@@H](CCC4=CC(=O)CC[C@@H]43)[C@@H]1CC[C@@H]2OC(=O)CCc1ccccc1`, the Potency is reported as 18600 nM (active).
With `COc1ccc(C(=O)c2c(C)n(CCN3CCOCC3)c3cc(I)ccc23)cc1` the Potency was 8330 nM (active).
In the case of `C[C@](O)(COc1ccc(C#N)cc1)C(=O)Nc1ccc(C#N)c(C(F)(F)F)c1`, the “viability, % of control” value is reported as 74.6%.
In the case of `CC(C)(C)c1cc(C=C(C#N)C#N)cc(Br)c1O`, the Potency is reported as 18600 nM (active).
For `CCN1C[C@]2(OC(=O)c3ccccc3NC(C)=O)CC[C@H](OC)[C@@]34[C@H]5CC6[C@@H](OC)C[C@](O)(C(C[C@@H]23)[C@@H]14)[C@@]5(O)[C@@H]6OC`, the “viability, % of control” value was 117%.

Assay: BET inhibitor-based combinations targeting novel dependencies in MECOM-rearranged (r) AML: HNT-34 cell line (AID 2202234); note: nearly all actives have a fitted effect of over 35% in size;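 for viability (% of control): plate controls were vehicle wells for no effect and cell-free wells for full effect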
Conditions: HNT-34 AML viability, CellTiter-Glo luminescence, 48 h; series mostly up to 46 µM; viability (% of control): at the top concentration
In short: as §1
With `CCOC(=O)c1c(C(C#N)=CN)c2ccc(Cl)c(Cl)c2n1C` the “viability (% of control)” value was 87%.
For `Cc1ncc(OC[C@@]2(c3cccc(F)c3)C[C@H]2C(=O)Nc2ccc(F)cn2)c(C)n1`, the “viability (% of control)” value was 96.4%.
In the case of `COC[C@@H](NC(C)=O)C(=O)NCc1ccccc1`, the “viability (% of control)” value is reported as 110%.
In the case of `COc1ccc(C(=O)c2c(C)n(CCN3CCOCC3)c3ccccc23)cc1`, the Potency is reported as 2350 nM (active).
For `Cc1sc2c(c1C)C(c1ccc(Cl)cc1)=N[C@@H](CC(=O)OC(C)(C)C)c1nnc(C)n1-2`, the Potency was 662 nM (active).
With `O=S(=O)(CC1CS1)c1ccc(Oc2ccccc2)cc1` (configuration not stated) the Potency was 20900 nM (active).
For `COCC1(CO)C(=O)C2CCN1CC2` (configuration not stated), the Potency was 5900 nM (active).
With `CCCC[N+]1(C)[C@H]2CC(OC(=O)[C@H](CO)c3ccccc3)C[C@H]1[C@H]1O[C@H]12` (some centres not stated) the “viability (% of control)” value was 106%.
For `CC1=C(O)C(=O)C=C2C1=CC=C1[C@@]2(C)CC[C@@]2(C)[C@@H]3C[C@](C)(C(=O)O)CC[C@]3(C)CC[C@]12C`, the Potency was 934 nM (active).
For `C[C@@H]1C[C@@H]([C@H](O)CC2CC(=O)NC(=O)C2)C(=O)[C@@H](C)C1`, the Potency was 263 nM (active).
For `CN1[C@H]2CC(O)C[C@H]1[C@H]1O[C@H]12` (some centres not stated), the “viability (% of control)” value was 111%.
With `C[C@@H]1CC[C@H]2[C@@H](C)C(=O)O[C@@H]3O[C@@]4(C)CC[C@@H]1[C@]32OO4` the Potency was 14800 nM (active).
With `CN[C@@H]1Cc2cccc3[nH]c(=O)n(c23)C1` the “viability (% of control)” value was 109%.
In the case of `O=S(=O)(F)Cc1ccccc1`, the “viability (% of control)” value is reported as 108%.
For `CC(C)(C)c1cc(C=C(C#N)C#N)cc(Br)c1O`, the Potency was 16600 nM (active).

Assay: BET inhibitor-based combinations targeting novel dependencies in MECOM-rearranged (r) AML: UCSD-AML1 cell line (AID 2202235); note: nearly all actives have a fitted effect of over 40% in size;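 for viability (% of control): plate controls were DMSO vehicle wells for no effect and blank wells for full effect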
Conditions: UCSD-AML1 AML cells viability, CellTiter-Glo, 48 h; series mostly up to 46 µM; viability (% of control): at the top concentration
In short: as §1
For `Fc1ccc(C(OCCN2CCN(CCCc3ccccc3)CC2)c2ccc(F)cc2)cc1`, the Potency was 26300 nM (active).
In the case of `CCOC(=O)c1c(C(C#N)=CN)c2ccc(Cl)c(Cl)c2n1C`, the “viability (% of control)” value is reported as 105%.
In the case of `Cc1ncc(OC[C@@]2(c3cccc(F)c3)C[C@H]2C(=O)Nc2ccc(F)cn2)c(C)n1`, the “viability (% of control)” value is reported as 111%.
In the case of `COC[C@@H](NC(C)=O)C(=O)NCc1ccccc1`, the “viability (% of control)” value is reported as 103%.
With `O=C1CC[C@@]2(O)[C@H]3Cc4ccc(O)c5c4[C@@]2(CCN3CC2CC2)[C@H]1O5` the “viability (% of control)” value was 105%.
With `C[C@]12Cc3cn[nH]c3C[C@@H]1CC[C@@H]1[C@@H]2CC[C@@]2(C)[C@H]1CC[C@]2(C)O` the “viability (% of control)” value was 84.7%.
In the case of `C[C@]12CC[C@@H]3c4ccc(OC(=O)N(CCCl)CCCl)cc4CC[C@H]3[C@@H]1CC[C@@H]2OP(=O)(O)O`, the “viability (% of control)” value is reported as 104%.
In the case of `CCCC[N+]1(C)[C@H]2CC(OC(=O)[C@H](CO)c3ccccc3)C[C@H]1[C@H]1O[C@H]12` (some centres not stated), the “viability (% of control)” value is reported as 105%.
For `CC1=C(O)C(=O)C=C2C1=CC=C1[C@@]2(C)CC[C@@]2(C)[C@@H]3C[C@](C)(C(=O)O)CC[C@]3(C)CC[C@]12C`, the Potency was 1050 nM (active).
With `C[C@@H]1C[C@@H]([C@H](O)CC2CC(=O)NC(=O)C2)C(=O)[C@@H](C)C1` the Potency was 263 nM (active).
For `N=c1c2c(-c3ccccc3)c(-c3ccccc3)n(Cc3ccccc3)c2ncn1C1CCC(O)CC1` (configuration not stated), the Potency was 1320 nM (active).
With `CN1[C@H]2CC(O)C[C@H]1[C@H]1O[C@H]12` (some centres not stated) the “viability (% of control)” value was 120%.
In the case of `c1ccc2c(CN3CCNCC3)cccc2c1`, the “viability (% of control)” value is reported as 103%.
With `C[C@@H]1CC[C@H]2[C@@H](C)C(=O)O[C@@H]3O[C@@]4(C)CC[C@@H]1[C@]32OO4` the “viability (% of control)” value was 102%.
With `CN[C@@H]1Cc2cccc3[nH]c(=O)n(c23)C1` the “viability (% of control)” value was 112%.
In the case of `CN(C)CCN(C)CCc1ccc(Cl)c(Cl)c1`, the “viability (% of control)” value is reported as 110%.
For `COC1(CS(=O)c2ccccc2)CCN(CCc2c[nH]c3ccc(F)cc23)CC1` (configuration not stated), the “viability (% of control)” value was 105%.
In the case of `O=S(=O)(F)Cc1ccccc1`, the “viability (% of control)” value is reported as 108%.
In the case of `COc1ccc(C(=O)c2c(C)n(CCN3CCOCC3)c3cc(I)ccc23)cc1`, the “viability (% of control)” value is reported as 109%.
With `C[C@](O)(COc1ccc(C#N)cc1)C(=O)Nc1ccc(C#N)c(C(F)(F)F)c1` the “viability (% of control)” value was 104%.
With `CC(C)(C)c1cc(C=C(C#N)C#N)cc(Br)c1O` the Potency was 33200 nM (active).
With `CCN1C[C@]2(OC(=O)c3ccccc3NC(C)=O)CC[C@H](OC)[C@@]34[C@H]5CC6[C@@H](OC)C[C@](O)(C(C[C@@H]23)[C@@H]14)[C@@]5(O)[C@@H]6OC` the “viability (% of control)” value was 112%.

Reference: PubChem BioAssay (NCATS)
Potency is the fitted concentration of half-maximal effect.
